Experimental data published in PubChem BioAssay.
The source made the active and inactive calls.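 How the source made its calls, unless noted: active means inhibition at or above 50% at 10 µM; inactive means inhibition below 50%.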

Key:
[1] = inhibitors of TNFa-induced NFkB p65 translocation, primary screen, imaging, HUVEC, MLSMR starter and 10KST1 sets (AID 438;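 active means inhibition above 20% together with a positive visual image hit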;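 further: compound added about 3h40 before a 20 min TNFalpha stimulation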;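 on inhibition: signal is the nuclear over cytoplasmic p65 intensity ratio per well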); settings: HUVEC TNFa-induced p65 nuclear translocation; cell count: measured here: nuclei count (cytotoxicity indicator), at 2.08 µM; inhibition: at 2 µM, stronger effect = higher value, 0% TNFa-plus-vehicle, 100% no-TNFa wells
[2] = reduction of polyQ htt aggregates in cells – imaging, exon1htt(103Q)mCFP cells, high-content imaging, primary screen (AID 483;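 active means visual image review flags a hit and inhibition of aggregation exceeds 20%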;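 further: compound exposure lasted 3 days before fixation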;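 on nuclei count: percent of the per-plate median nuclei count of sample wells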); settings: exon1htt(103Q)mCFP cell line, aggregate imaging, at 2 µM; inhibition of aggregation: stronger effect = higher value; nuclei count: measured here: cell count, toxicity
[3] = endothelial E-selectin expression blockers – imaging, HUVEC, immunofluorescence, MLSMR starter and 10KST1 sets, primary screen (AID 487;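 active means visually confirmed hit in the image check and inhibition above 20%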;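 on inhibition: signal is fraction of cell area covered by stained E-selectin grains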;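 on nuclei count: 100% = median nuclei count of all wells on the same plate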); settings: HUVEC TNFalpha-induced E-selectin immunofluorescence imaging, at 2 µM; inhibition: stronger effect = higher value; nuclei count: measured here: cell number, toxicity
[4] = molecular target: Voltage-gated potassium channel subunit beta-2 (Rattus norvegicus) (UniProt P62483); assay: inhibitors of rat Kvbeta2 reductase activity – biochemical, NADPH fluorescence, primary screen (AID 622;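 active means fluorescence slope higher than the sample average by over 3 SD, cut at about -0.22 in these data, passing the limit was not always enough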;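 further: slope of raw intensity against log time taken from 70 to 1610 s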); settings: recombinant KvBeta, 4-cyanobenzaldehyde reduction, at 10 µM, stronger effect = higher value
Sequence of Voltage-gated potassium channel subunit beta-2 (Rattus norvegicus) (P62483 whole entry, looked up): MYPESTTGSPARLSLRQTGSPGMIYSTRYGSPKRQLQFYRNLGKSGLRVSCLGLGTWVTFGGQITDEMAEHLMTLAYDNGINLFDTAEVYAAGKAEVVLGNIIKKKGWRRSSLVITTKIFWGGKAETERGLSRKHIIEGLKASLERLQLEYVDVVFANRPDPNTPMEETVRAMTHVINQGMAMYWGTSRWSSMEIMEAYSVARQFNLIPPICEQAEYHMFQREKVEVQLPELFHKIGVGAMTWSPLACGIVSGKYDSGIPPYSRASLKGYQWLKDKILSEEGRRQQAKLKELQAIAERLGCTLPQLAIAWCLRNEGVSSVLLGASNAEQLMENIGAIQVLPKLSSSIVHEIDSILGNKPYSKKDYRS

[5] = molecular target: Voltage-gated potassium channel subunit beta-2 (Rattus norvegicus) (UniProt P62483); assay: enhancers of rat Kvbeta2 NADPH turnover – biochemical, NADPH fluorescence, primary screen (AID 623;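 active means NADPH fluorescence slope more negative than the mean of all samples by about 3 SD, 99.7% confidence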;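 further: fluorescence intensity change per second fitted from 20 to 320 s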); settings: Recombinant KvBeta, NADPH fluorescence decrease slope, 10 min; at 10 µM; stronger effect = lower value
[6] = molecular target: Alpha-2C adrenergic receptor (Homo sapiens) (UniProt P18825); assay: compounds altering alpha2C-coupled GIRK flux – cell-based, HEK293 alpha2C/GIRK1/2, thallium flux, primary screen (AID 624;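 active means fluorescence slope after compound addition differing from the mean of all screened samples at 99.7% confidence, in either direction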;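 further: slope of fluorescence ratio to pre-addition baseline per second over 15 to 24 s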); settings: thallium flux BTC fluorescence, at 10 µM, actives lie on both sides
Sequence of Alpha-2C adrenergic receptor (Homo sapiens) (P18825 whole entry, looked up): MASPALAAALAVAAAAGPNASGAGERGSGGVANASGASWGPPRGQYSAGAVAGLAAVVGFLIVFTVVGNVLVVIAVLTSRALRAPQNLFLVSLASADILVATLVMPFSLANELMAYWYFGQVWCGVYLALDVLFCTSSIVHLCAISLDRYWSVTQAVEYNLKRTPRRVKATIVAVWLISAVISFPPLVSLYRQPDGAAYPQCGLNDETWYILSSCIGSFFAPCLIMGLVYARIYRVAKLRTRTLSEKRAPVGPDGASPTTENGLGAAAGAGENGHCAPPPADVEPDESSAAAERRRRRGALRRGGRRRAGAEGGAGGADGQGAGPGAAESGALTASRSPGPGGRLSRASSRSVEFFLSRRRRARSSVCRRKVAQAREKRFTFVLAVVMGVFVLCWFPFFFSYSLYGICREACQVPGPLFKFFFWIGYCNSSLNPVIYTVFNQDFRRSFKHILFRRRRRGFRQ

[7] = blockers of RIG-like receptor reporter activation – cell-based, Sendai virus stimulus, luciferase, 10K MLSCN set, TLR/RLR signaling modifier project, primary screen (AID 602276); settings: HEK293 RL24 IRF3 luciferase reporter, at 10 µM, stronger effect = higher value;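 further: firefly luciferase from ISG56 promoter only with Renilla not read in this screen; 0% = Sendai virus plus DMSO and 100% = medium plus DMSO without virus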
[8] = TLR3 IRF3 reporter activation blockers – cell-based, poly I:C stimulus, luciferase, 10K MLSCN set, primary screen (AID 602277;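 active means inhibition of the reporter signal at or above 50%; inactive means inhibition below 50%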); settings: HEK293-TLR3 RL24 IRF3 luciferase reporter, at 10 µM, stronger effect = higher value

SMILES	cell count [1]	inhibition [1]	inhibition of aggregation [2]	nuclei count [2]	inhibition [3]	nuclei count [3]	fluorescence slope [4]	NADPH fluorescence slope [5]	slope [6]	inhibition [7]	inhibition [8]
COc1ccc(-c2c(=O)n(OCc3ccccn3)c3ccccc3[n+]2[O-])cc1OC	398	3.3% (inactive)	-10.4% (inactive)	104%	-22.9% (inactive)	110%	-0.385 (inactive)	-3.7e-09 (inactive)	0.00593 (inactive)	-2.61% (inactive)	-16.8% (inactive)
O=C(NC(=O)c1ccc(Cl)cc1)Nc1cc(N2CCCCC2)ncn1	333	5.5% (inactive)	11.3% (inactive)	85.1%	-70% (inactive)	89.5%	-0.48 (inactive)	-4.9e-05 (inactive)	0.00674 (inactive)	13.2% (inactive)	9.71% (inactive)
Nn1cc(-c2ccccc2)nc1SCC(=O)N1CCN(S(=O)(=O)c2ccccc2)CC1	341	-17.9% (inactive)	13.8% (inactive)	102%	-23.8% (inactive)	106%	-0.421 (inactive)	4.3e-05 (inactive)	0.00477 (inactive)	8.62% (inactive)	12.7% (inactive)
CC(C)(C)n1nnnc1CN(Cc1ccco1)Cc1cc2cc3c(cc2[nH]c1=O)OCO3	667	13.3% (inactive)	-11.2% (inactive)	108%	-53.9% (inactive)	130%	-0.401 (inactive)	-5.7e-05 (inactive)	0.00513 (inactive)	15.5% (inactive)	16% (inactive)
CCOC(=O)C1=C(N)OC2=C(C(=O)CC(C)(C)C2)C1c1ccoc1 (centres undefined)	774	-12.9% (inactive)	-14.6% (inactive)	78.3%	-15.3% (inactive)	110%	-0.418 (inactive)	-4e-05 (inactive)	0.00368 (inactive)	3.82% (inactive)	7.84% (inactive)
CC(C)(C)c1nc(CN2CCOCC2)ccc1O	580	-17% (inactive)	21.1% (inactive)	104%	-58.3% (inactive)	109%	-0.401 (inactive)	-4.4e-05 (inactive)	0.0093 (inactive)	10.4% (inactive)	29.3% (inactive)
Cn1c(C(=O)NCCCN2CCN(c3ccc(F)cc3)CC2)cc2c(=O)n(C)c3ccccc3c21	655	1.1% (inactive)	6.5% (inactive)	107%	-73.4% (inactive)	118%	-0.42 (inactive)	-6.1e-05 (inactive)	0.00607 (inactive)	6.19% (inactive)	39.1% (inactive)
CCC(=O)N/C(N)=N/c1nc(C)c2cc(OC)ccc2n1	730	10.7% (inactive)	-24.4% (inactive)	95.9%	9.1% (inactive)	92.1%	-0.378 (inactive)	-1.1e-05 (inactive)	0.00511 (inactive)	-62.4% (inactive)	-122% (inactive)
CCOc1ccccc1Nc1nnc(SCC(=O)N2CCCC2)s1	655	1% (inactive)	12.1% (inactive)	106%	-65.3% (inactive)	100%	-0.609 (inactive)	1.4e-05 (inactive)	0.00607 (inactive)	4.86% (inactive)	12.3% (inactive)
O=C(O)CCCc1nc(-c2ccccc2)no1	726	-1.7% (inactive)	-4.5% (inactive)	91.6%	22.1% (inactive)	108%	-0.447 (inactive)	1.4e-05 (inactive)	0.00583 (inactive)	16.6% (inactive)	20.7% (inactive)
O=C(C1CCCN1S(=O)(=O)c1cccc2cccnc12)N1CCn2c1nc1ccccc12 (centres undefined)	626	-1.1% (inactive)	-15.8% (inactive)	117%	-28.6% (inactive)	124%	-0.63 (inactive)	-1.3e-05 (inactive)	0.00657 (inactive)	8.59% (inactive)	21.7% (inactive)
CCOC(=O)N1CCC(NC(=O)CCC(=O)N2CC(C)Oc3ccc(Cl)cc32)CC1 (centres undefined)	326	12.5% (inactive)	-2.6% (inactive)	81.9%	13.6% (inactive)	89%	-0.369 (inactive)	-5e-05 (inactive)	0.00486 (inactive)	7.09% (inactive)	6.64% (inactive)
CCCN(CCC)CCCNS(=O)(=O)c1ccc2c(c1)oc(=O)n2C	377	-2.4% (inactive)	6.1% (inactive)	102%	-61.9% (inactive)	112%	-0.432 (inactive)	-9.3e-05 (inactive)	0.00475 (inactive)	16.6% (inactive)	23% (inactive)
CCCCOc1ccccc1NC(=O)c1ccco1	334	11% (inactive)	-21.3% (inactive)	91.7%	-54.6% (inactive)	122%	-0.517 (inactive)	-4.6e-05 (inactive)	0.00466 (inactive)	18.5% (inactive)	18.5% (inactive)
